From PubChem
p47phox inh: inhibitors of human p47phox binding; actives 0.53% (n = 220,000); p47phox/p22phox peptide binding, fluorescence polarization, 2 h; P14598; inhibition, % at 24.7 µM; AID 1274;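 active means inhibition above about 30%, limit read from the data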
EP2 modulator: modulators of human EP2 prostaglandin E2 receptor | actives 0.83% (n = 260,000) | P43116 | induction, % at 25 µM | EP2-expressing cells, cAMP HTRF FRET, PGE2 co-stimulation;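 active means compounds whose cAMP rise, as percent of the full-agonist control response, exceeds 60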;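 further: rat C6 glioma line stably carrying human EP2 under a CMV promoter; the protocol text gives 20 µM as final concentration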
Furin inh: inhibitors of human furin; purified furin, fluorogenic substrate cleavage; P09958; inhibition, % at 20 µM or 30 µM; actives 0.061% (n = 220,000); in the data active means inhibition above about 25%
Target sequence (P09958 108-714 limits assumed): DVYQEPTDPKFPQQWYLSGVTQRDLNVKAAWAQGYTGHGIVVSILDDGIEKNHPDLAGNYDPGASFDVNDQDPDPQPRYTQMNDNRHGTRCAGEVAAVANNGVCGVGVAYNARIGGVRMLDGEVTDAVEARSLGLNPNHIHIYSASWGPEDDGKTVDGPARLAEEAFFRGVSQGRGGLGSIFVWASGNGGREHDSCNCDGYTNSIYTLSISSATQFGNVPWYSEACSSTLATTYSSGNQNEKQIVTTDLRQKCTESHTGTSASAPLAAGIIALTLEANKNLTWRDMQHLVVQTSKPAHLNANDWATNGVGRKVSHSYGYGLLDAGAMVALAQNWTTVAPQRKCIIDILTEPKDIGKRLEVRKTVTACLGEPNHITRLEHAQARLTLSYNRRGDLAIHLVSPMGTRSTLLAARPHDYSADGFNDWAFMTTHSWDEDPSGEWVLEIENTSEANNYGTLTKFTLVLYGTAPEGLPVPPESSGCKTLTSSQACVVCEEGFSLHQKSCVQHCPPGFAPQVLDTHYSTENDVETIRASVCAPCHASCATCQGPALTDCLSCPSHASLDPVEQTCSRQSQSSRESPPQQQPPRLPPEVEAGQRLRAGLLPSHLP
HSV augment: HSV replication enhancement. maximum fold increase. actives 0.005% (n = 220,000). HSV replication augmentation in cells, fold increase; in the data active means maximum fold increase above about 1.5; inconclusive means no clear call, values can overlap the other calls; tested in PC3 cells
PGE2 EP2 inh: EP2 receptor (human) inhibition; P43116; C6 glioma cells expressing human EP2, cAMP TR-FRET; cells stimulated with saturating PGE2; inhibition, % at 25 µM; actives 0.52% (n = 260,000); AID 1422;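 active means percent inhibition above 40 after rounding to a whole number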;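 further: rat C6 glioma host cells with rolipram phosphodiesterase inhibitor present; the protocol text gives 20 µM as final concentration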
Wee1 stabilizer: human Wee1 degradation inhibition, primary screen. reporter increase, % at 5 µM. actives 1.2% (n = 220,000). HeLa Luc-Wee1K328M stability, luciferase luminescence; 100% = proteasome inhibitor MG132 effect;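 active means activation above the mean of all tested compounds plus 3 SD, set per screening run, cut at about 8.8% in these data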;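 further: cells exposed to compound for 20 h before luminescence read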
Wee1 stab conf: confirmation of human Wee1 degradation inhibitors; shares compounds with Wee1 stabilizer; HeLa Luc-Wee1K328M degradation, luminescence; vehicle 0%, proteasome-blocked wells 100%; activation, % at 5 µM; actives 4% (n = 1,100); in the data active means activation above about 8.9%
Each line names hits and unclear results; the compound was inactive in the other large screens (follow-up assays come after a bar, where shown). Compounds with a hit are over-represented: about 2.8% of the library has one in this group of screens.

CC1(C)CC(=O)C2=C(C1)OC(N)=C(C#N)C2c1cc2c(cc1[N+](=O)[O-])OCO2 (centres undefined)	Wee1 stabilizer 11.2 | Wee1 stab conf inactive
Cn1c(SCC(=O)n2c3c(c4ccccc42)CCCC3)nnc1-c1ccccc1	none
CCOC(=O)c1sc(NC(=O)CSc2nc(C)nc3sc(C)c(C)c23)nc1C	none (no result: p47phox inh, Furin inh, HSV augment, Wee1 stabilizer)
CCOc1ccc(CC(=O)N2CCCC(c3noc(-c4ccccn4)n3)C2)cc1 (centres undefined)	none (no result: p47phox inh, Furin inh, HSV augment, Wee1 stabilizer)
OC[C@H]1O[C@@H](n2cnc3c(Nc4ccccc4)ncnc32)[C@H](O)[C@@H]1O	none
O=C(NCCCn1c(-c2ccc(F)cc2)cc2cccnc21)c1c(F)cccc1F	none (no result: p47phox inh, Furin inh, HSV augment, Wee1 stabilizer)
NC(=O)N/N=C/c1cn(-c2ccccc2)nc1-c1cccs1	Wee1 stabilizer 15.7 | Wee1 stab conf inactive
Clc1ccc(-c2cc3ccccc3nc2N2CCOCC2)cc1	none
COc1cc(OC)c2c(-c3ccccc3)cc(=O)oc2c1	none
CC1CCc2c(sc3nc(SCC(=O)NC(C)(C)C)[nH]c(=O)c23)C1 (centres undefined)	none (no result: p47phox inh, Furin inh, HSV augment, Wee1 stabilizer)
Cc1ccc(NC(=O)COc2ccccc2C=O)cc1Cl	Wee1 stabilizer 15.5 | Wee1 stab conf inactive
NC(=O)C1=C[C@H](c2csc3ccccc23)C[C@H](OCCCCO)O1	Wee1 stabilizer 11.1 | Wee1 stab conf inactive
Cc1ccc(NC(=O)Nc2ccc(Cl)cn2)cc1	Wee1 stabilizer 11 | Wee1 stab conf inactive
CC1(C)c2ccccc2-n2c1cc1oc(=O)cc(O)c1c2=O	Wee1 stabilizer 15 | Wee1 stab conf inactive
CCCC(c1nnnn1C1CCCC1)N(Cc1cc2cc(C)ccc2[nH]c1=O)C1CCCC1 (centres undefined)	none (no result: p47phox inh, Furin inh, HSV augment, Wee1 stabilizer)
Cc1nc2sc(C(c3ccc(C(C)C)cc3)N3CCN(CCO)CC3)c(O)n2n1 (centres undefined)	Wee1 stabilizer 24 | Wee1 stab conf inactive
Cc1ccc2[nH]c(=O)c(CN(Cc3nnnn3Cc3ccc(F)cc3)C3CCCC3)cc2c1	none (no result: p47phox inh, Furin inh, HSV augment, Wee1 stabilizer)
Cc1ccc2oc(-c3cccc(NC(=O)c4ccc(Br)o4)c3C)nc2c1	none
Cc1ccc2cc(C#N)c(SCC(=O)Nc3nc(C)c(C)s3)nc2c1	none (no result: p47phox inh, Furin inh, HSV augment, Wee1 stabilizer)
C=CCn1c(SCC(=O)Nc2ccccc2CC)nnc1-c1ccncc1	Wee1 stabilizer 13.4 | Wee1 stab conf inactive
O=C(N1CCOCC1)N1CCN(C(=O)N2CCOCC2)CC1	none (no result: p47phox inh, EP2 modulator, HSV augment, PGE2 EP2 inh)
CCOc1cc(/C=C2\C(=O)ON=C2C)ccc1OCc1ccccc1	Wee1 stabilizer 17.8 | Wee1 stab conf inactive
O=C(Nc1ccc(Cl)cc1)NC1CCCCC1	Wee1 stabilizer 11 | Wee1 stab conf inactive
Cc1nn(CCC(=O)NC(C)c2ccc3c(c2)CCC3)c(C)c1C (centres undefined)	none (no result: p47phox inh, Furin inh, HSV augment, Wee1 stabilizer)
CC(=O)Nc1ccccc1C(=O)C(=O)Nc1ccc(C)c(F)c1	Wee1 stabilizer 17.8 | Wee1 stab conf inactive
Cc1cc(NS(=O)(=O)c2ccc(NC(=O)Nc3cccc(Cl)c3)cc2)no1	none
COc1cccc(NC(=O)c2cc(Cl)nnc2Cl)c1	none
CCCCCCCC1(C)NC(=O)N(c2ccccc2)N1 (centres undefined)	Wee1 stabilizer 14 | Wee1 stab conf inactive
O=C(Cn1nc(-c2ccc3c(c2)OCCO3)ccc1=O)Nc1cccc2cccnc12	none (no result: p47phox inh, Furin inh, HSV augment, Wee1 stabilizer)
COCCn1cc(C(=O)NCCCN2CCC(C)CC2)c2c3ccccc3n(C)c2c1=O	Wee1 stabilizer 14 | Wee1 stab conf inactive
O=C(O)c1ccc(-n2ccnc2)c([N+](=O)[O-])c1	none
C#CCOCCOCCOCCNc1nc(N2CCN(C(=O)[C@H](Cc3ccc(O)cc3)n3cc([C@@H](N)C(C)CC)nn3)CC2)nc(N2CCN(C(=O)[C@H](Cc3cc4ccccc4[nH]3)n3cc([C@@H](N)C(C)CC)nn3)CC2)n1 (some centres undefined)	none (no result: p47phox inh)
CC(C)(C)NC(=O)C(c1ccc(F)cc1)N(Cc1cccs1)C(=O)c1ccc(CN2CCOCC2)o1 (centres undefined)	Wee1 stabilizer 11 | Wee1 stab conf inactive
O=C(/C=C/c1ccco1)NC(=S)Nc1cccc(-c2nc3ccccc3s2)c1	Wee1 stabilizer 13 (no result: p47phox inh, EP2 modulator) | Wee1 stab conf inactive
c1ccc(C[n+]2cccc(-c3ccccc3)c2)cc1	none
COc1ccc(C(=O)COc2ccc(F)cc2)c(O)c1	Wee1 stabilizer 17.8 | Wee1 stab conf inactive
CCCCOc1ccc(CNC(=O)NS(=O)(=O)c2ccc(OCC)cc2)cc1	Wee1 stabilizer 13 | Wee1 stab conf inactive
CCCCn1c(-c2cccs2)nc2nc3ccccc3nc21	Wee1 stabilizer 13.4 | Wee1 stab conf inactive
CCOC(=O)Cn1c(=NC(=O)CSC(C)=O)sc2cc(OC)ccc21	none
CC(C)C1OC2(C)OC(=N)C1(C#N)C(C#N)(C#N)C2c1ccccc1 (centres undefined)	HSV augment inconclusive, Wee1 stabilizer 17.2 | Wee1 stab conf inactive
COc1ccc2[nH]c(CN3CCN(C(C)C)C(CCO)C3)c(C)c2c1 (centres undefined)	Wee1 stabilizer 19.8 | Wee1 stab conf inactive
O=C(N/N=C/c1cn(-c2cccs2)nc1-c1ccccc1)c1ccccc1Cl	none
O=C(NC1CCN(Cc2nnnn2CCc2ccccc2)CC1)c1ccccc1F	Wee1 stabilizer 11.9 | Wee1 stab conf inactive
CCCN(CC1CC1)C(=O)CSc1nnc(-c2cc(-c3cccs3)nc3ccccc23)o1	Wee1 stabilizer 19 | Wee1 stab conf inactive
Cn1c(NC(=O)/C=C/c2ccc(Cl)c(Cl)c2)cc(=O)n(C)c1=O	none
O=C(COc1ccccc1)NCC(=O)NC1=NCCS1	none
Cc1ccsc1/C=C1\CCc2ccccc2C1=O	Wee1 stabilizer 16 | Wee1 stab conf inactive
O=C(O)c1ccc(/C=N/Nc2ccc(C(F)(F)F)cn2)cc1	Wee1 stabilizer 12.7 | Wee1 stab conf inactive
COc1ccc2[nH]c(CN3CCN(CC(C)C)C(CCO)C3)c(C)c2c1 (centres undefined)	none
CNc1oc(-c2ccccc2Cl)nc1C#N	Wee1 stabilizer 13 | Wee1 stab conf inactive
O=C(Nc1ccon1)c1cccc(S(=O)(=O)N2CCCC2)c1	Wee1 stabilizer 29.0 | Wee1 stab conf inactive
COC(=O)Cc1c(C(=O)OC)nnn1-c1ccc(OC)cc1	none
Cc1ccccc1NC(=O)c1c(-c2ccccc2)noc1C	none
CCn1c(N2CCC(C(=O)Nc3ccc(F)cc3F)CC2)nc2ccccc21	none (no result: p47phox inh, Furin inh, HSV augment, PGE2 EP2 inh, Wee1 stabilizer)
O=C(Nc1ccc(Cl)c(Cl)c1)Nc1nccs1	Wee1 stabilizer 14.1 | Wee1 stab conf 24.8
O=C(OCC(=O)c1ccc(Cl)cc1Cl)c1ccc2c(c1)C(=O)N(c1cccc3ncccc13)C2=O	none
Nc1[nH]n(-c2ccccc2)c(=O)c1N=Nc1ccc2c(c1)OCO2	Wee1 stabilizer 12.0 | Wee1 stab conf inactive
C=CCn1c2cc(C)sc2c2cnn(CC(=O)N3CCCCC3)c(=O)c21	none (no result: p47phox inh, Furin inh, HSV augment, PGE2 EP2 inh, Wee1 stabilizer)
Fc1ccccc1/C=N/Nc1ncnc2ccccc12	Wee1 stabilizer 12 | Wee1 stab conf inactive
CC(=O)O[C@@H]1CC2C(C)(C)C(=O)[C@@H]3O[C@@H]3[C@]2(C)C2CC[C@]3(C)C(=CC(=O)O[C@H]3c3ccoc3)[C@@]21C (some centres undefined)	none (no result: p47phox inh, Furin inh, HSV augment, Wee1 stabilizer)
